PubChem BioAssay (Tox21)
Values joined by “and” are separate entries in the source; they are usually repeats but may differ in a detail not shown here. Identical values can stand only once. Inconclusive results are not listed. Active and inactive are the calls of the source. Unless noted, calls come from the whole dose curve; as a rule, active = well fitted curve in the direction sought with a large enough effect in the repeat runs; inconclusive = weak or mixed curves; inactive = no such curve, though single readings can be large; an effect the other way counts as inactive or inconclusive.

Tests used:
[1] = qHTS assay to identify small molecule antagonists of the thyroid receptor (TR) signaling pathway - cell viability counter screen (AID 743064); note: nearly all actives have a fitted effect of over 50% in size; note: potency is the fitted concentration of half-maximal effect
Procedure, shortened: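 GH3.TRE-Luc cells, 4 h pre-plating; cpd + T3 1 nM final; 37 °C 23.5 h; CellTiter-Fluor 30 min; fluorescence read.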

[2] = tested on: thyroid hormone receptor (rat, GH3 cells); assay: qHTS assay to identify small molecule agonists of the thyroid receptor (TR) signaling pathway (AID 743066; calls by dose curve)
[3] = molecular target: Estrogen receptor (Homo sapiens) (UniProt P03372); assay: qHTS assay to identify small molecule antagonists of the estrogen receptor alpha (ER-alpha) signaling pathway (AID 743069; active = well fitted curve in the direction sought with a large enough effect in the signal ratio in the repeat runs, not every such curve was filed as active; the % refers to the signal ratio)
Procedure, shortened: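 Beta-lactamase FRET fluorescence is read after 2 hr at room temperature with LiveBLAzer B/G substrate. Before that, ER-alpha-bla HEK293 cells sit 4 hr after plating, then receive compound plus 17beta-estradiol and incubate 18 hr at 37C.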

[4] = qHTS assay to identify small molecule antagonists of the estrogen receptor alpha (ER-alpha) signaling pathway - cell viability counter screen (AID 743074; calls by dose curve;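 note: HEK293 cells carrying ER-alpha-UAS-bla reporter stimulated with 17beta-estradiol; nearly all actives have a fitted effect of over 45% in size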)
[5] = molecular target: Estrogen receptor (Homo sapiens) (UniProt P03372); assay: qHTS assay to identify small molecule agonists of the estrogen receptor alpha (ER-alpha) signaling pathway (AID 743075; calls by dose curve;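 note: HEK293 GripTite cells with ER-alpha and UAS-driven beta-lactamase reporter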)
[6] = molecular target: Estrogen receptor (Homo sapiens) (UniProt P03372); assay: qHTS assay to identify small molecule agonists of the estrogen receptor alpha (ER-alpha) signaling pathway using the BG1 cell line (AID 743079); conditions: BG1Luc4E2 cells, ERE-luciferase agonist, 22 h; note: nearly all actives have a fitted effect of over 20% in size; note: potency is the fitted concentration of half-maximal effect
[7] = qHTS assay to identify small molecule antagonists of the estrogen receptor alpha (ER-alpha) signaling pathway using the BG1 cell line (AID 743080; calls by dose curve;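 note: BG1 cells stimulated with 17beta-estradiol alongside compound; nearly all actives have a fitted effect of over 25% in size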; note: potency is the fitted concentration of half-maximal effect)
Procedure, shortened: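 Endogenous full-length ER-alpha in BG1-Luc-4E2 cells drives a stably integrated 4×ERE luciferase gene; compounds were tested against 17beta-estradiol over 21.5 h, with luminescence and multiplexed viability fluorescence recorded.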

[8] = qHTS assay to identify small molecule antagonists of the estrogen receptor alpha (ER-alpha) signaling pathway using the BG1 cell line - cell viability counter screen (AID 743081);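 note: compound given together with 17beta-estradiol as the ER stimulus; nearly all actives have a fitted effect of over 45% in size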
[9] = molecular target: Aromatase (Homo sapiens) (UniProt P11511); assay: qHTS assay to identify aromatase inhibitors (AID 743083); note: nearly all actives have a fitted effect of over 55% in size; note: potency is the fitted concentration of half-maximal effect
[10] = qHTS assay to identify aromatase inhibitors - cell viability counter screen (AID 743084);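 note: cells stimulated with testosterone during compound exposure; nearly all actives have a fitted effect of over 55% in size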
[11] = molecular target: Aryl hydrocarbon receptor (Homo sapiens) (UniProt P35869); assay: qHTS assay to identify small molecule that activate the aryl hydrocarbon receptor (AhR) signaling pathway (AID 743085); note: nearly all actives have a fitted effect of over 15% in size; note: potency is the fitted concentration of half-maximal effect;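 for activation: HG2L7.5c1 human HepG2 liver cells with stably integrated DRE-driven firefly reporter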
Procedure, shortened: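 Luminescence read-out: ONE-Glo reagent, 30 min at room temperature, in HG2L7.5c1 HepG2 reporter cells treated 24 h at 37C. Viability was measured beforehand by CellTiter-Fluor fluorescence after 30 min at 37C.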

[12] = qHTS assay to identify small molecule that activate the aryl hydrocarbon receptor (AhR) signaling pathway - cell viability counter screen (AID 743086);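 note: HepG2 liver cells carrying the AhR DRE luciferase reporter; nearly all actives have a fitted effect of over 45% in size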
Procedure, shortened: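 HepG2-AhR-luc (HG2L7.5c1) cells, 4000/well, treated 24 h at 37 C with compound; viability measured as CellTiter-Fluor fluorescence after 30 min in the same wells as the luciferase read.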

[13] = molecular target: Peroxisome proliferator-activated receptor gamma (Homo sapiens) (UniProt P37231); assay: qHTS assay to identify small molecule agonists of the peroxisome proliferator-activated receptor gamma (PPARg) signaling pathway (AID 743094; active = well fitted activation curve with a large enough effect in the signal ratio in the repeat runs, not every such curve was filed as active; the % refers to the signal ratio)
Procedure, shortened: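 Cell-based bla reporter, HEK293H background, PPARg-driven UAS. Pre-incubation 5 h, 37C, 5% CO2. Compound 17 h, 37C. Substrate 1 h RT; fluorescence.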

[14] = molecular target: Peroxisome proliferator-activated receptor gamma (Homo sapiens) (UniProt P37231); assay: qHTS assay to identify small molecule antagonists of the peroxisome proliferator-activated receptor gamma (PPARg) signaling pathway (AID 743191; calls by dose curve; note: nearly all actives have a fitted effect of over 30% in size)
Procedure, shortened: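 GeneBLAzer PPARg UAS-bla HEK293H cells, 5 h post-plating, exposed to compounds 17 h at 37C. LiveBLAzer B/G FRET substrate added for 1 h at room temperature; beta-lactamase reporter read by fluorescence intensity.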

[15] = qHTS assay for small molecule agonists of the antioxidant response element (ARE) signaling pathway (AID 743202; active = well fitted activation curve with a large enough effect in the signal ratio in the repeat runs, not every such curve was filed as active; the % refers to the signal ratio)
Procedure, shortened: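 HepG2 ARE-bla reporter line, 2,000 cells/well; 5 h preincubation 37 C/5% CO2; compound (DMSO) 16 h 37 C; B/G FRET substrate 2 h RT; fluorescence intensity.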

[16] = qHTS assay for small molecule agonists of the antioxidant response element (ARE) signaling pathway - cell viability counter screen (AID 743203; calls by dose curve; note: nearly all actives have a fitted effect of over 55% in size)
Procedure, shortened: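 Measured in the same wells as the beta-lactamase ARE reporter, this read-out is CellTiter-Glo luminescence from HepG2 ARE-bla cells given compounds for 16 hrs.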

[17] = qHTS assay for small molecule activators of the heat shock response signaling pathway - cell viability counter screen (AID 743209); note: nearly all actives have a fitted effect of over 50% in size
Procedure, shortened: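 Same-well multiplex: after 2.5 h room-temperature incubation with LiveBLAzer B/G substrate and fluorescence reading, CellTiter-Glo reagent was added to HSE-bla HeLa cells that had received compound for 5 h at 37 C; luminescence read after 30 min.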

[18] = qHTS assay for small molecule activators of the heat shock response signaling pathway (AID 743210; active = well fitted activation curve with a large enough effect in the signal ratio in the repeat runs, with a control signal flat, not every such curve was filed as active; the % refers to the signal ratio;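 note: HeLa cells with beta-lactamase reporter driven by heat shock elements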)
Procedure, shortened: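 Beta-lactamase reporter read-out: FRET substrate fluorescence after 2.5 h at RT, following 5 h compound treatment at 37 C of HeLa cells carrying HSE-driven bla reporter; quantitative HTS format.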

[19] = qHTS assay to identify small molecule antagonists of the peroxisome proliferator-activated receptor gamma (PPARg) signaling pathway - cell viability counter screen (AID 743194); conditions: Potency: co-treated with 50 nM rosiglitazone; note: nearly all actives have a fitted effect of over 55% in size
Procedure, shortened: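 Cytotoxicity counter screen in PPARg-bla HEK293H cells, same wells as reporter assay. Compounds plus 50 nM rosiglitazone (final) for 17 h at 37 C, then viability read by CellTiter-Glo luminescence.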

[20] = qHTS assay to identify small molecule antagonists of the thyroid receptor (TR) signaling pathway (AID 743065); note: nearly all actives have a fitted effect of over 55% in size; note: potency is the fitted concentration of half-maximal effect
Procedure, shortened: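 GH3.TRE-Luc rat pituitary cells (two TREs driving luciferase) were dosed with compound, then stimulated with 1 nM T3 (final) for 23.5 h at 37 C. ONE-Glo luminescence was the read-out, with CellTiter-Fluor fluorescence as the cytotoxicity counter-screen.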
% is set by controls: 0 for no effect and ±100 for the full control effect.

Peroxisome proliferator-activated receptor gamma (Homo sapiens), sequence (P37231 whole entry, looked up): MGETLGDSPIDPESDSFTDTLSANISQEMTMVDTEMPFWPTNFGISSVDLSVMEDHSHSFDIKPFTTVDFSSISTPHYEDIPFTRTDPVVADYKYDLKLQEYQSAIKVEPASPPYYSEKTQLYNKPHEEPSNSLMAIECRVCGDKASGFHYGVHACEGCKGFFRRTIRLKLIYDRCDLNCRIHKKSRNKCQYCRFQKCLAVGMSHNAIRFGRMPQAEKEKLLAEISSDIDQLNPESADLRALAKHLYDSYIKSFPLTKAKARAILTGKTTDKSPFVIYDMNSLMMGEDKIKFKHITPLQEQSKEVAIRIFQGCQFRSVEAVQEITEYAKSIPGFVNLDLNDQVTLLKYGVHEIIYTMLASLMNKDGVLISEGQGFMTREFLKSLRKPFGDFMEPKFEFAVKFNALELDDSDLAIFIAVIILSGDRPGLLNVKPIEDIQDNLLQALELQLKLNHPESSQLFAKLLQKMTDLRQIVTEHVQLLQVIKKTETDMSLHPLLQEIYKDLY
Aryl hydrocarbon receptor (Homo sapiens), sequence (P35869 whole entry, looked up): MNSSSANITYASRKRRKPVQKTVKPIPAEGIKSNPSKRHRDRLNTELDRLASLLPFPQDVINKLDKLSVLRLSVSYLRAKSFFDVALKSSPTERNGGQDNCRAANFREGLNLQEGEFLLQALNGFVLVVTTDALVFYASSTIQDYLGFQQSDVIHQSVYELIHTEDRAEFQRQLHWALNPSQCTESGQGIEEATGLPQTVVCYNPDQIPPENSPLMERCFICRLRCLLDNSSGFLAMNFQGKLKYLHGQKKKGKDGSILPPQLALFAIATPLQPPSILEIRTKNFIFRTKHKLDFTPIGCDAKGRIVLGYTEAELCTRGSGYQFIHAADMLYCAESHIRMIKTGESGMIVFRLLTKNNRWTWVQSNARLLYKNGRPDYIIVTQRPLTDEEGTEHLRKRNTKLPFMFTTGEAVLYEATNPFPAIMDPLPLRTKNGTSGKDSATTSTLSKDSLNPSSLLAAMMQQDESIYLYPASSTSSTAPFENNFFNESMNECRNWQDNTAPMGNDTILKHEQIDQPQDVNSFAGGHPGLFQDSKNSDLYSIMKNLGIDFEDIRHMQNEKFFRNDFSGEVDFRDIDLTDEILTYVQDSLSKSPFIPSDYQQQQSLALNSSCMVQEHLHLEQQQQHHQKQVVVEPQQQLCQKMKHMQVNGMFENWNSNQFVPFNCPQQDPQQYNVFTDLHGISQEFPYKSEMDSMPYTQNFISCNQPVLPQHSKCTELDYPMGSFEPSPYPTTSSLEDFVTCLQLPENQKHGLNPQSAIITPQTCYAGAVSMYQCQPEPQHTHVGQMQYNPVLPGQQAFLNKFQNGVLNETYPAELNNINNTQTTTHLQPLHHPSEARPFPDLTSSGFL
Estrogen receptor (Homo sapiens), sequence (P03372 whole entry, looked up): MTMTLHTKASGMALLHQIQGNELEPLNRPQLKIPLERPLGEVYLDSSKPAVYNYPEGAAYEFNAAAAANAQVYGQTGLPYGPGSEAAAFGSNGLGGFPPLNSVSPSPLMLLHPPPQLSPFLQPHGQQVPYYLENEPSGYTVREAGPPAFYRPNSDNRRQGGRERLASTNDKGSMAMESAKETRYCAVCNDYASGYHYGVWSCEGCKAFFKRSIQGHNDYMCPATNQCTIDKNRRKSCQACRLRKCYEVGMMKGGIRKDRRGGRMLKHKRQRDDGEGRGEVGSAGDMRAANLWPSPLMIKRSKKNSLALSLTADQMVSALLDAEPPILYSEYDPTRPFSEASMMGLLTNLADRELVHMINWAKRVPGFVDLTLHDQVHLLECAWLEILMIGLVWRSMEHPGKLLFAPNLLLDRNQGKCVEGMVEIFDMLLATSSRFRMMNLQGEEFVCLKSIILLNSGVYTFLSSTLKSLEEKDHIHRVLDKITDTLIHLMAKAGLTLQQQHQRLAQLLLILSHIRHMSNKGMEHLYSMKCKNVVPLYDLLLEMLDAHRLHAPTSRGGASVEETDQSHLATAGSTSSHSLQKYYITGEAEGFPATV
Aromatase (Homo sapiens), sequence (P11511 whole entry, looked up): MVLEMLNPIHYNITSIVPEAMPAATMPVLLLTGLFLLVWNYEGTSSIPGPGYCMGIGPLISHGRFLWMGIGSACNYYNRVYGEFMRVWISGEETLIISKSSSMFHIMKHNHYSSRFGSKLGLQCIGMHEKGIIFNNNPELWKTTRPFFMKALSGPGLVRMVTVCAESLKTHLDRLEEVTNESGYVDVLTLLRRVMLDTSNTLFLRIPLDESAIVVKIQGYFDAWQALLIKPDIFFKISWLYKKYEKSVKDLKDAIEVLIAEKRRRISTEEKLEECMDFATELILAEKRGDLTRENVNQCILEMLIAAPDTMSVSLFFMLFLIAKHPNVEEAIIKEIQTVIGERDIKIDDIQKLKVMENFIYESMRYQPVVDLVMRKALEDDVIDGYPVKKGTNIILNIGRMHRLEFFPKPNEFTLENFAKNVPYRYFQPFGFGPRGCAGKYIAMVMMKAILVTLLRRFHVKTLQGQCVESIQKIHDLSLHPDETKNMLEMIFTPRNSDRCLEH

COP(=S)(OC)Oc1c(Cl)cc(C)cc1Cl
active: Potency [6] 30.6 µM | Potency [11] 48.6 µM
inactive: Potency [1] | Potency [2] | Potency [3] | outcome [4] | Potency [5] | Potency [7] | Potency [8] | Potency [9] | Potency [10] | outcome [12] | outcome [13] | Potency [14] | Potency [15] | Potency [16] | Potency [17] | outcome [18]

CC1(C)C(=O)NC(=O)NC1=O
inactive: Potency [1] | Potency [2] | Potency [3] | Potency [5] | activation ([6]; at 70.3 µM (top of the series)) -7.44% | Potency [7] | Potency [8] | Potency [9] | Potency [10] | Potency [11] | outcome [12] | outcome [13] | Potency [19] | Potency [16] | Potency [17] | outcome [18]

[O]=[Cd]
inactive: Potency [1] | Potency [2] | Potency [3] | outcome [4] | Potency [5] | activation ([6]; at 70.3 µM (top of the series)) -13.8% and 18.3% | Potency [7] | Potency [8] | Potency [9] | Potency [10] | Potency [11] | outcome [12] | outcome [13] | Potency [14] | Potency [19] | Potency [15] | Potency [16] | Potency [17] | outcome [18]

CNC(=O)N(C)c1nc2ccccc2s1
active: Potency [11] 27.3 µM
inactive: Potency [1] | Potency [20] | Potency [2] | Potency [8] | Potency [9] | Potency [10] | outcome [12] | outcome [13] | Potency [14] | Potency [19] | Potency [16] | Potency [17]

CC(C)CP(=S)(S)CC(C)C
inactive: Potency [1] | Potency [2] | Potency [3] | outcome [4] | Potency [5] | activation ([6]; at 70.3 µM (top of the series)) -12.9% | Potency [7] | Potency [8] | Potency [9] | Potency [10] | Potency [11] | outcome [12] | outcome [13] | Potency [15] | Potency [16] | Potency [17] | outcome [18]

CCC/C(=N\OCC)C1=C(O)CC(CC(C)SCC)CC1=O (configuration not stated)
inactive: Potency [1] | Potency [2] | Potency [3] | outcome [4] | Potency [5] | activation ([6]; at 95 µM (top of the series)) -1.67% | Potency [7] | Potency [8] | Potency [9] | Potency [10] | Potency [11] | outcome [12] | outcome [13] | Potency [14] | Potency [19] | Potency [16] | Potency [17]

CC(=O)Nc1cc([As](=O)(O)O)ccc1O
inactive: Potency [1] | Potency [2] | Potency [3] | Potency [5] | activation ([6]; at 70.3 µM (top of the series)) 10% | Potency [8] | Potency [9] | Potency [10] | Potency [11] | outcome [12] | outcome [13] | Potency [14] | Potency [16] | Potency [17]

N#CC(CCc1ccc(Cl)cc1)(Cn1cncn1)c1ccccc1 (configuration not stated)
active: Potency [1] 30.6 µM | Potency [20] 34.4 µM | Potency [7] 61.1 µM | Potency [9] 30.6 µM
inactive: Potency [2] | Potency [5] | Potency [8] | Potency [10] | Potency [11] | Potency [19] | Potency [16] | Potency [17] | outcome [18]
